Results with a measured potency or affinity are listed apart. Calls of active or inactive are those of the source.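 Rule for the calls: active = signal-lowering compounds whose fitted half-maximal concentration is at or below twice the top tested dose in every run; inconclusive = runs disagree, flat 30 to 70% inhibition, or poor curve fit; inactive = the rest.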
Target: Protein S100-A4 (Homo sapiens) (UniProt P26447)
Test: human S100A4 peptide interaction inhibition curves – biochemical, fluorescence polarization, cherry-picked hits, dose response (AID 687001)
Details: FP, S100A4/TAMRA-myosin IIA peptide binding; series mostly up to 11 µM

Sequence of Protein S100-A4 (Homo sapiens) (P26447 whole entry, looked up): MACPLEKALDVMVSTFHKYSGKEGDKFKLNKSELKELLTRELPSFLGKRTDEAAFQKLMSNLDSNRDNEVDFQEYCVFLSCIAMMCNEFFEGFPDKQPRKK

outcome, inactive:
CC(=O)N1CCCCN2[C@H](CO)[C@H](c3ccc(C#Cc4ccccc4F)cc3)[C@@H]2C1
COCCNC(=O)C1CCCN(Cc2ccc(C(C)C)cc2)CC1 (centres undefined)
CN(CC(=O)Nc1ccc(F)cc1)C(=O)CCc1nc2sc3c(c2c(=O)[nH]1)CCCC3
C[C@@H](NC(=O)C[C@H]1C=C[C@@H](NC(=O)C2CCC2)[C@H](CO)O1)c1ccccc1
CCc1ccc(C(=O)NNC(=O)c2c(CC)noc2C)cc1
CCOc1cc(S(=O)(=O)N2CCC(c3nc4ccccc4s3)CC2)c(OCC)cc1S(=O)(=O)N1CCCCC1
CC(C)n1nccc1N(Cc1ccc(C#N)cc1)S(=O)(=O)c1ccccc1
C/C=C/c1ccc([C@H]2[C@@H](CO)N(C(=O)Nc3ccccc3F)[C@H]2C#N)cc1
CC(C)c1ccc(/C=C(\NC(=O)c2ccccc2)C(=O)NCCCn2ccnc2)cc1

Source: PubChem BioAssay AID687001 (Broad Institute, 2013)
